Screening data: PubChem, several laboratories
SUMO HTRF inh – SUMOylation inhibition | P63279 | HTRF SUMOylation assay, SAE1/SAE2 + UBC9, in vitro | inhibition, % at 35 µM | 290,000 tested, 0.36% active; in the data active means inhibition above about 50%, passing the limit was not always enough
PHOSPHO1 block – blocks human PHOSPHO1 phosphatase activity | Q8TCT1 | recombinant PHOSPHO1, absorbance phosphatase assay | inhibition, % at 13.3 µM | 290,000 tested, 1.1% active | AID 1565; in the data active means inhibition above about 60%
HDAC3 inh – human HDAC3 inhibition; O15379; recombinant HDAC3, fluorogenic peptide/trypsin coupled, fluorescence; inhibition, % at 8.3 µM; 320,000 tested, 0.15% active; in the data active means inhibition above about 26%, passing the limit was not always enough
Target sequence (O15379 whole entry, looked up): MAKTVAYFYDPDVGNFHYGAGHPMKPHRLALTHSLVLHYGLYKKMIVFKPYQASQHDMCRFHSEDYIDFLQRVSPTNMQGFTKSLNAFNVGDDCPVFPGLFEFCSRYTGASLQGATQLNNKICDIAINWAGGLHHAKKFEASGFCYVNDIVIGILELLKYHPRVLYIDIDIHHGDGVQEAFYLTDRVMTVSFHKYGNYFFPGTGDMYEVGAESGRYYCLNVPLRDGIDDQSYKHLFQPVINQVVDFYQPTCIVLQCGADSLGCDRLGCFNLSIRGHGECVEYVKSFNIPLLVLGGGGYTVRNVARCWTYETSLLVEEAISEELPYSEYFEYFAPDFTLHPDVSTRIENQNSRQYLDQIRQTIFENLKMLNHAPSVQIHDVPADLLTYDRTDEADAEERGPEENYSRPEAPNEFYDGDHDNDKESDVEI
G6PDH counter – L. mesenteroides G6PDH inhibition counter-screen | inhibition, % at 5 µM | Purified L. mesenteroides G6PDH, diaphorase/resazurin coupled fluorescence, 45 min | 200,000 tested, 0.12% active; in the data active means inhibition above about 50%
p97 ATPase inh – human p97 ATPase inhibition; AID 1481; recombinant p97 ATPase, Kinase-Glo ATP luminescence, 3 h; inhibition, % at 8 µM; 220,000 tested, 0.42% active; in the data active means inhibition above about 15%;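 further: 0% = DMSO vehicle and 100% = wells lacking enzyme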
M18AAP inhibitor – blocks P. falciparum M18 aspartyl aminopeptidase. recombinant PfM18AAP, H-Glu-NHMec fluorogenic cleavage. inhibition, % at 7.35 µM. 290,000 tested, 1.2% active;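 active means inhibition above the campaign mean inhibition over all tested compounds plus 3 SD, cut at about 28% in these data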;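 further: 0% = plate median of test compound wells and 100% = 2 mM ZnCl2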
* marks the source's active call; other numbers are inactive results; ? = inconclusive; nt = no result given. This is a sample that favours compounds with a hit; in the whole collection about 2.5% have one here.

SMILES	SUMO HTRF inh	PHOSPHO1 block	HDAC3 inh	G6PDH counter	p97 ATPase inh	M18AAP inhibitor
Cc1cc(C)c(C)c(C(=O)CSc2nnc(-c3ccc4[nH]c(C)c(C)c4c3)o2)c1C	-2	61*	-4	-6	-3	5
O=C(C1CCCO1)N1CCN(Cc2c(O)ccc3ccccc23)CC1 (centres undefined)	18	104*	-8	22	4	-3
O=C(CC1SC(N2CCOCC2)=NC1=O)Nc1cccc(C(F)(F)F)c1 (centres undefined)	nt	nt	-11	nt	nt	nt
Cc1ccccc1NC(=S)Nc1cccc2cnccc12	97*	36	-3	21	11	16
COc1cc(C(c2c(C)[nH][nH]c2=O)c2c(C)[nH][nH]c2=O)cc([N+](=O)[O-])c1O	17	18	3	15	4	27
COc1ccc(Nc2ccccc2C(=O)O)cc1	0	7	1	-1	-1	3
CCCC(=O)Nc1nc(C)c(-c2csc(Nc3ccccc3OC)n2)s1	21	86*	?	-3	9	3
NC(=O)c1cc(C(=O)c2ccc(Cl)cc2Cl)c[nH]1	-1	64*	5	5	3	-7
CCC(C)C(=O)Nc1nc(C)c(-c2csc(Nc3ccc(Cl)cc3)n2)s1 (centres undefined)	9	-6	-2	1	6	-6
O=C(Nc1ccc(Cl)cc1)Nc1ccccn1	16	23	2	nt	nt	1
O=C(NCCN1C(=O)C2C3C=CC(C3)C2C1=O)Nc1cccnc1 (centres undefined)	4	-19	-5	-3	-7	6
COc1ccccc1-n1c(CNC(=O)COc2ccccc2)n[nH]c1=S	20	82*	8	6	0	2
NC(=O)CSc1nc2scc(-c3ccco3)c2c(=O)n1-c1ccccc1	26	28	4	-1	15*	-6
O=C(O)c1ccc2c3c(ncnc13)-c1ccccc1C2=O	17	105*	0	19	4	2
CCCn1c(C)nc2c(c1=O)c1nc3ccccc3nc1n2CCC1=CCCCC1	26	69*	-10	10	0	6
COCCCn1c(=S)[nH]c2sc3c(c2c1=O)CCCS3	-9	52	7	3	-4	-7
CC(C)(C)C(=O)Nc1sc2c(c1C#N)CCN(Cc1ccccc1)C2	22	-6	-6	nt	nt	29*
COc1cc(C(=O)NS(=O)(=O)c2ccccc2C)ccc1Cc1cn(C)c2ccc(NC(=O)OC3CCCC3)cc12	72*	-32	8	8	0	2
COc1ccc(/C(C)=N/Nc2nncc3ccccc23)cc1	-3	33	-3	nt	nt	-1
COc1ccc2ccccc2c1C1CC(=O)N2CN(C3CCCCC3)CSC2=C1C#N (centres undefined)	22	50	43*	29	2	22
CCc1nnc(NS(=O)(=O)c2ccc(NC(=S)NC(=O)c3ccccc3)cc2)s1	4	-4	-12	-25	0	-12
COCCn1nnnc1C(c1ccc(Cl)cc1)N1CCSCC1 (centres undefined)	19	74*	-14	14	-3	9
COc1ccccc1CNC(=O)c1c(N)n(CCCN2CCOCC2)c2nc3ccccc3nc12	52*	31	nt	26	-4	5
Cc1cccc(C(=O)NC(=S)NNC(=O)c2ccccc2Cl)c1	2	28	4	-1	2	29*
O=C(CCc1ccccc1)NNC(=S)NCc1ccc(Cl)cc1	-5	-80	10	nt	nt	-10
SMILES	SUMO HTRF inh	PHOSPHO1 block	HDAC3 inh	G6PDH counter	p97 ATPase inh	M18AAP inhibitor
COC(=O)c1ccc(CSc2nc3ccc(C)cc3[nH]2)o1	0	76*	0	-5	1	4
COc1ccc2c(c1)c(=O)oc1c(C)c(OCc3cc(C(=O)O)oc3C)ccc12	70*	23	?	4	7	4
C/C(=N\NC(=O)Cc1cccn1C)c1ccco1	16	28	9	nt	5	14
CCn1c(CNC(=O)c2ccc(OC)cc2)nnc1SCC(=O)c1ccccc1	-5	4	-1	20	-1	6
CN(CCO)c1nc(N)c2c(N)nc3c(c2c1C#N)CC(=O)N3Cc1cccs1	101*	-8	nt	4	3	5
COc1cccc(NC(=S)Nc2ccc(F)cc2)c1	-4	4	-2	nt	nt	3
